Source: ChEMBL document CHEMBL4513135, “CO-ADD screening of IQOG CSIS (Spain) compounds”
Results with a measured potency or affinity are listed apart.

Tested on: Staphylococcus aureus
Conditions: Concentration 32 ug.mL-1; ASSAY_TEST Inhibition of Bacterial Growth; detection method Absorption (OD600); MEDIA CAMHB; plate type 384well; NBS; CORNING #3640; time 18 hr

| Compound | Inhibition |
| --- | --- |
| CCOc1nc(N)c(C#N)cc1C#N | 33.34% |
| Cl.ClCCCC1CCNCC1 | 28.57% |
| COC(=O)C(=Cc1ccccc1)NC(=O)c1ccccc1 | 11.82% |
| Cn1ccnc1C1c2c(nc3c(c2N)CCC3)Oc2ccc3ccccc3c21 (stereo not given) | 25.1% |
| CCOC(=O)c1cc2cc(OC)ccc2n1C | -7.5% |
| C#CCN(Cc1ccccc1)c1nc(N)c(C#N)c(-c2ccccc2)c1C#N | 11.64% |
| CN(C)c1nc(N)c(C#N)cc1C#N | 20.41% |
| CS(=O)(=O)O[C@H]1CC[C@H](OS(C)(=O)=O)CC1 | 29.12% |
| O=C1OC(c2ccccc2)=NC1=Cc1ccc(Cl)cc1 | 14.11% |
| N#Cc1c(NC2CCC(Cc3ccccc3)CC2)nc(NC2CCN(Cc3ccccc3)CC2)c(C#N)c1-c1ccccc1 (stereo not given) | 4.21% |
| O=C(O)c1c[nH]c2ccccc12 | -3.47% |
| COC(=O)C(=Cc1ccc(OC)cc1)NC(=O)c1ccccc1 | 17.26% |
| COc1ccc(-c2cc(-c3cc4ccc(F)cc4nc3Cl)cc(=O)[nH]2)cc1 | 24.97% |
| N#Cc1cc(C#N)c(NCCO)nc1N | 40.77% |
| C#CCNc1nc(NCC#C)c(C#N)cc1C#N | -5.55% |
| C=C1CN(C)c2ncc(C#N)c(=N)n21 | 2.81% |
| C#CCN(C)c1nc(NCCC2CCN(Cc3ccccc3)CC2)c(C#N)cc1C#N.Cl | 16.92% |
| Cl.N#Cc1c(Cl)nc(N)nc1NCCO | -0.92% |
| CCCC(C)NNC(=O)c1cc2ccccc2[nH]1 (stereo not given) | 2.06% |
| COc1ccc(/C=C2/N=C(c3ccccc3)OC2=O)cc1OC | -19.31% |

| Compound | Inhibition |
| --- | --- |
| ClCCC1CCN(Cc2ccccc2)CC1 | 26.32% |
| COc1ccc(C2c3ccc4ccccc4c3Oc3nc4c(c(N)c32)CCCC4)c(OC)c1 (stereo not given) | -6.11% |
| CCOC(=O)c1cc2ccccc2[nH]1 | 8.39% |
| O=C1OC(c2ccc([N+](=O)[O-])cc2)=NC1=Cc1ccccc1 | 12.67% |
| C#CCN(C)Cc1cc2cc(OC)ccc2n1C | 33.86% |
| N#CCC(=C(C#N)C#N)c1ccccc1 | 11.65% |
| Cn1c(C(=O)O)cc2cc(OCCCC3CCN(Cc4ccccc4)CC3)ccc21 | 27.49% |
| N#Cc1cccnc1Cl | 22.89% |
| C#CCN(C)c1nc(NCCCC2CCN(Cc3ccccc3)CC2)c(C#N)cc1C#N | 1.12% |
| N#CC1=C(Cl)Oc2c(ccc3ccccc23)C1c1ccccc1[N+](=O)[O-] (stereo not given) | 15.73% |
| COC(=O)C(NC(=O)c1ccccc1)=C(C)c1ccccc1 | 11.03% |
| C/C(Cc1ccccc1)=N\NC(=O)c1c[nH]c2ccccc12 | 5.98% |
| CC#CCN(C)Cc1cc2cc(OCc3ccccc3)ccc2n1C.O=C(O)C(=O)O | 7.01% |
| C#CCN(C)c1nc(Sc2ccccc2)c(C#N)c(-c2ccccc2)c1C#N | 6.49% |
| COc1ccc2c(c1)cc(CN(C)C)n2C | -0.93% |
| N#Cc1ccc(Br)cc1N | 4.6% |
| Nc1c2c(nc3c1C(c1ccc(Cl)c(Cl)c1)c1ccc4ccccc4c1O3)CCCC2 (stereo not given) | -15.84% |
| COc1ccc2c(c1)cc(CNc1ccccc1)n2C | 20.09% |
| C1CNCCNCCNCCNC1 | 30% |
| N#Cc1c(N)nc(N)c(C#N)c1-c1ccccc1 | 24.97% |
